Sa growth inh: S. aureus growth inhibition. S. aureus RN4220 growth, OD600, 20 h, 42 °C; active compounds read low. relative growth, % (test concentration not listed). actives 0.53% (n = 170,000);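 active means relative growth at most 50% at the other temperature and 20+ points below 30 °C, or under 10% at both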
S aureus helic: blocks Staphylococcus aureus DNA helicase; purified S. aureus helicase, fluorescence unwinding assay; inhibition, % (concentration not given with the values); actives 0.05% (n = 120,000); AID 485395; in the data active means inhibition above about 25%, passing the limit was not always enough;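 further: 0% = mean of negative control wells and 100% = mean of positive control wells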
* hit, by the source's call; x = no result shown. Most compounds without a hit are left out; they make up all but 0.52% or so of the library.

SMILES	Sa growth inh	S aureus helic
CCCCC(=O)OC1=C(C(=O)c2ccccc2)N(CCC)S(=O)(=O)c2ccccc21	4.0*	x
Nc1ccccc1N1CCCC1	2.8*	11
CCCCNc1ccc(C(F)(F)F)cc1N	77	7
CCOc1cc(Br)c(N2C(=NC(C)=O)SC3CS(=O)(=O)CC32)cc1OCC (centres undefined)	85	-34
CCN(CC)c1nc(N)c2c(N)nc3c(c2c1C#N)C(=O)CN3Cc1ccccc1	104	-14
Cc1ccc(C=NN2CCN(Cc3ccccc3)CC2)cc1	96	10
CCC(C)S(=O)(=O)c1oc(-c2ccc(F)cc2)nc1S(=O)(=O)c1ccc(F)cc1 (centres undefined)	15*	x
CCCCS(=O)(=O)c1oc(-c2cccs2)nc1S(=O)(=O)c1ccc(F)cc1	103	x
N#CC(C#N)=NNc1ccc2c(c1)OCCO2	-0.1*	21
CCN(CC)S(=O)(=O)c1ccc(/C=C/C(=O)Nc2ccc(-n3cnnn3)cc2)cc1	105	3
CO/N=C(\C(=O)N[C@@H]1C(=O)N2C(C(=O)[O-])=C(C[N+]3(C)CCCC3)CS[C@H]12)c1csc(N)n1	-0.5*	x
COc1ccc(Cl)cc1NCC(=O)Nc1ccc2c(c1)OCCO2	105	-11
CN(C)c1ccc(/C=C2\SC(=O)NC2=O)cc1	x	-22
CCn1cc(C(=O)O)c(=O)c2cc(F)c(N3CCN(C)CC3)cc21	-0.9*	-28
CC1CN(C(=O)COC(=O)c2ccccc2NS(C)(=O)=O)CC(C)O1 (centres undefined)	68	19
CCSc1nc2ccccc2s1	85	-22
CC(C)(Oc1ccc(Cl)cc1)C(=O)Nc1nccs1	95	-9
O=C(O)CC1(CC(=O)Nc2ccc(OC(F)(F)F)cc2)CCCC1	94	x
COc1ccc2sc(C)[n+](CCO)c2c1	79	18
O=C(Cn1nnc2c(cnn2-c2ccccc2)c1=O)N(c1ccccc1)c1ccccc1	114	6
CC(=O)N1CCN(c2ccc(Oc3ccnc4cc(Cl)ccc34)cc2)CC1	93	5
N#C/C(=N\Nc1cccc(Cl)c1)C(=O)c1ccco1	1.8*	-9
COC(=O)CNC(c1ccccc1)c1cc(Br)ccc1NC(=O)CCN1CCOCC1 (centres undefined)	21*	6
C=CC1=C(C(=O)O)N2C(=O)[C@@H](NC(=O)/C(=N\O)c3csc(N)n3)[C@H]2SC1 (stereo in doubt)	-0.4*	x
NS(=O)(=O)c1ccc(CCNC(=O)NC2CC(=O)N(c3ccccc3)C2)cc1 (centres undefined)	85	-6
SMILES	Sa growth inh	S aureus helic
COc1ccc(N2CCN(C3CC(=O)N(CCc4ccccc4)C3=O)CC2)cc1 (centres undefined)	101	1
Cc1nccc(-c2cccc(NN=C(C#N)C#N)c2)n1	-0.4*	20
O=S(=O)(Cc1ccccc1)c1nnnn1-c1ccccc1	-0.2*	5
CCOC(=O)C1CCN(C(C)C(=O)NC23CC4CC(CC(C4)C2)C3)CC1 (centres undefined)	88	12
O=C(Oc1c(Cl)cc(Cl)c2cccnc12)c1ccco1	1.7*	32
O=S(=O)(c1ccc2c(c1)CCCN2)N1CCCCC1	101	-12
CCN1/C(=C/c2sc3ccccc3[n+]2CCO)Sc2ccccc21	28	44*
C[C@H](NC(=O)c1cccc(C(F)(F)F)c1)c1nc2ccccc2[nH]1	86	11
C=CCN(CC=C)S(=O)(=O)c1ccc(C(=O)Nc2nnc(-c3cc(C)ccc3C)o2)cc1	1.7*	2
N#CCC(=O)Nc1ccc(N2CCOCC2)cc1	87	0
O=C(Nc1ccccc1Cl)c1ccccc1O	19	5
Cc1cccc(NC(=O)Cn2cnc3ccccc3c2=O)c1	95	9
CC(C)(C)c1ccc(OCCCn2ccnc2)cc1	2.3*	-8
CCn1cc(C(=O)O)c(=O)c2cc(F)c(N3CCN(C(C)=O)CC3)cc21	83	-11
Cc1cccc2nc(-c3ccco3)c(Nc3ccc4c(c3)OCO4)n12	111	x
Cc1ccc(N(c2ccc(C)cc2)c2cccnc2)cc1	5.5*	7
Cc1ccc(OCC(O)CNCc2ccco2)cc1C (centres undefined)	94	x
CCCCN1C(C(=O)c2ccccc2)=C(OC(=O)CC)c2ccccc2S1(=O)=O	8.2*	x
CC(Sc1nnc(Cc2cccs2)n1C)C(=O)c1ccc(NS(C)(=O)=O)cc1 (centres undefined)	76	16
CCNC(=O)/N=C1\NC(=O)C(C(C)C)O1 (centres undefined)	86	-7
CCn1cc(CN(C)C(=S)Nc2sc3c(c2C(=O)OC)CCC(C)C3)c(C)n1 (centres undefined)	95	28
Cc1ccc(-c2c(CN3CCN(C)CC3)csc2C)cc1	6.2*	-10
O=S(=O)(c1ccc(F)cc1)N1CCc2ccccc21	x	-17
O=C1c2ccccc2-c2nc3ccccc3nc21	5.6*	42
Cc1cc(C)cc(C(=O)NCC(c2ccc(N(C)C)cc2)N2CCCC2)c1 (centres undefined)	89	x
Cc1ccc(O)cc1	90	x
CC1CN(Cn2nc(-c3ccc4c(c3)OCO4)oc2=S)CC(C)O1 (centres undefined)	80	-11
O=C(O)CC1(CC(=O)Nc2ccc3c(c2)OCCO3)CCCCC1	111	15
Cc1nc2c(C(=O)NCCc3ccc(Cl)cc3)c[nH]n2c(=O)c1Cc1ccc(Cl)cc1	1.2*	x
Cc1ccccc1Nc1cc(C)c(C#N)c2nc3ccccc3n12	1.2*	10
